# About 83,000 compounds went through this panel and 20% of them were active in at least one assay; those are over-represented in the sample as a whole.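 Cells were grown in 96-well plates and exposed to the test compound at a single concentration for 48 hours; results are reported as percent growth, with values below 10 considered active.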 Unmarked numbers belong to inactive results. Active and inactive are the calls of the source.
# Test system: MDA-MB-468 breast
# Experiment: NCI-60 one-dose screen, 48 h (100 = growth as untreated, 0 = no growth, -100 = all killed)
# Conditions: 10 µM unless noted
row,SMILES,growth
1,C=C1C(=O)O[C@H]2[C@H]1CC/C(COC(=O)/C=C/c1cccnc1)=C\CC[C@@]1(C)O[C@@H]21,10.9%
2,O=[N+]([O-])c1ccc(N2CCN=N2)cc1,93.9%
3,COc1cc(/C=C/C(=O)c2cc(OC)c(OC)c(OC)c2)ccc1OCc1ccccc1,21.5%
4,O=C(Nc1ccc(Cl)cc1F)c1cc(Br)ccc1O,0.453% (active)
5,NS(=O)(=O)c1ccc(-n2cc(-c3cccc(NC(=O)c4ccc(N5CCOCC5)c(C(F)(F)F)c4)c3)nn2)cc1,36.7%
6,CN(C)c1ncnc2c1cnn2C,106%
7,CN(C)CCNC(=O)c1ccc(-c2nc3ccc4[nH]ncc4c3c3c2C2CCC3C2)cc1 (stereo not given),16.2%
8,Cn1cc(-c2nc(-c3c[nH]c4ccncc34)cs2)c2cc(F)ccc21,-72.8% (active)
9,N[C@H]1CCC[C@@H]1NCCCCN1C(=O)c2cccc3cc([N+](=O)[O-])cc(c23)C1=O,38.8%
10,Cc1ccc(-n2cc(/C=N/NC(=O)c3ccncc3)c(-c3ccc(S(C)(=O)=O)cc3)n2)cc1,100%
11,CC(NC(=O)c1ccccc1)C(=O)Nc1ccccc1 (stereo not given),109%
12,Cc1ccccc1COc1ccc(-c2ccnn2-c2ccc(Cl)cc2)cc1,41.1%
13,COC(=O)c1nc(-c2ccccc2)oc1S(=O)(=O)n1nc(-c2ccccc2)cc1N,74.6%
14,CN1CCN(c2ccc(Nc3nc(NCCCNS(=O)(=O)c4ccccc4)c4sccc4n3)cc2)CC1,30.3%
15,CC(C)C(C)C(N)C(=O)O (stereo not given),107%
16,COc1ccc(-c2cc(-c3cc(OC)c(OC)c(OC)c3)c(C#N)c(=O)n2CCCCC(=O)NO)cc1,72.3%
17,C[N+](C)(C)c1ccc(CC2c3ccccc3-c3ccccc32)cc1,-24.1% (active)
18,O=C(CCC(=O)c1nc2ncccc2[nH]1)NN1C(=O)CSC1c1ccc(Cl)cc1 (stereo not given),112%
19,Cc1c(-n2nnc(-c3nc4ccccc4s3)c2N)c(=O)n(-c2ccccc2)n1C,110%
20,COc1ccc(C2C3=C(COC3=O)N(CCO)c3cc4c(cc32)OCCO4)cc1OC (stereo not given),-32.1% (active)

row,SMILES,growth
1,CCCCCN(CCCCC)C(C)C(O)c1ccc2cc(Cl)c3ccccc3c2c1 (stereo not given),91%
2,COc1cc(OC)c(C(=O)/C=C/c2cccc(OC(C)=O)c2)cc1CC=C(C)C,58.3%
3,CCc1nn2c(-c3ccccc3)c(-c3cc(OC)c(OC)c(OC)c3)nc2s1,66%
4,COc1cc(-c2csc(NC(=O)Nc3ccc(C(F)(F)F)cc3)n2)cc(OC)c1OC,-8.63% (active)
5,O=C1NC(=O)/C(=C\c2ccccc2)C2=C1CCCC2,95.3%
6,CC(C)C[C@H](NC(=O)CCn1ccc2ccccc2c1=O)B(O)O,6.61% (active)
7,CCCCN=C(N)c1ccc(OCCSCCOc2ccc(C(N)=NCCCC)cc2)cc1,38.9%
8,CN(C)CCN1C(=O)c2c(c3c4ccccc4n4c3c3c2c2ccccc2n3C2CC(O)C(O)C4(C)O2)C1=O (stereo not given),12.8%
9,COC(=O)c1cc(O)c2c(c1C(=O)OC)C[C@H]1[C@@H]3CC=C4C[C@@H](O)CC[C@]4(C)[C@H]3CC[C@]21C,35.3%
10,COc1cc2nccc(Oc3ccc(NC(=O)C4(C(=O)Nc5c(F)cc(F)cc5F)CC4)cc3)c2cc1Oc1ccc(N)cn1,33.3%
11,C=C(C)[C@@H]1CC=C2c3sc(-c4ccc(C)cc4)nc3C[C@@H](C)[C@]2(C)C1,108%
12,O=C1C(=O)c2ccccc2C(O)=C1CCCc1ccc(C2CCCCC2)cc1,17.5%
13,Clc1ccc2c(c1)C(c1c[nH]c3ccccc13)(c1c[nH]c3ccccc13)CCO2,86.5%
14,CCCC(=O)NC(c1ccc2c(c1)OCO2)c1ccc2cccnc2c1O (stereo not given),-16% (active)
15,COc1cc(-c2nn(-c3cccc(NC(=O)CCN4CCN(C)CC4)c3)cc2-c2ccncc2)ccc1Cl,18.2%
16,Clc1ncccc1Nc1ccc2nnc(-c3ccncc3)n2n1,99.9%
17,O=C(NO)c1ccc(Cn2c(=O)n(CCc3ccc(O)cc3)c(=O)c3ccccc32)cc1,29.8%
18,NC/C(=C/F)COc1ccc2nc(NCc3cccnc3)oc2c1,107%
19,CC1C(c2ccccc2)OCCN1C(=S)Nc1ccc(S(=O)(=O)N2CCCCC2)cc1 (stereo not given),80.4%
20,COc1cnc2c(c1)C(=O)c1c-2n(CCCN2CCCC2)c(=O)c2cc(F)ccc12,-29.5% (active)
